PubChem BioAssay
The source made the active and inactive calls.

How the values were obtained:
[1] = small molecules captured by biotinylated probe aFSTL3 – biochemical, small-molecule microarray, fluorescence 635/667, stem cell growth factor project, primary screen (AID 1064); conditions: higher = more signal;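 note: measures binding of the biotinylated anti-FSTL3 antibody to printed compounds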
[2] = binders from COS7 lysate, DM2A8 probe, primary screen, torsin A project, cell lysate, small-molecule microarray, fluorescence 635/667 (AID 1065); conditions: higher = more signal, COS7 lysate expressing mutant human TOR1A
[3] = small molecules captured by biotinylated probe aFGF2 – biochemical, small-molecule microarray, fluorescence 635/667, stem cell growth factor project, primary screen (AID 1067); conditions: higher = more signal;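 note: measures binding of biotinylated aFGF2 protein to printed compounds on slides; z-score merges feature fluorescence and signal-to-noise across triplicate slides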
[4] = small molecules captured by biotinylated probe aFGF10 – biochemical, small-molecule microarray, fluorescence 635/667, stem cell growth factor project, primary screen (AID 1071); conditions: higher = more signal;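 note: score merges 667 nm spot intensity and signal to noise from triplicate slides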
[5] = target: Neurogenic locus notch homolog protein 2 (Homo sapiens) (UniProt Q04721); test: small molecules binding Notch2 protein – biochemical, small-molecule microarray, 635 nm fluorescence, stem cell growth factors, primary screen (AID 1073); conditions: higher = more signal
[6] = target: Pro-neuregulin-1, membrane-bound isoform (Homo sapiens) (UniProt Q02297); test: small molecules binding neuregulin-1 protein – biochemical, small-molecule microarray, fluorescence 635/667, psychiatric disease protein project, primary screen (AID 1075); conditions: NRG1 binding, 635 nm fluorescence, higher = more signal;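 note: score combines 667 nm spot fluorescence with signal to noise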
[7] = tested on: Neuregulin-1 EGF-like domain; test: small molecules binding NRG1 EGF domain – biochemical, small-molecule microarray, 635 nm fluorescence, primary screen (AID 1081); conditions: higher = more signal;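 note: binding of the protein to compounds printed on small-molecule microarray slides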
[8] = FRG1 expression reporter modulators in myotubes – cell-based, C2C12 myotubes, firefly/Renilla luciferase, luminescence, FRG1 inhibition for FSHD, primary screen (AID 1084); conditions: FRG1 promoter luciferase, higher = more signal, called active from +8 up or from −8 down
[9] = small molecules captured by biotinylated probe aFST – biochemical, small-molecule microarray, fluorescence 635/667, stem cell growth factor project, primary screen (AID 1086); conditions: higher = more signal;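 note: score merges 667 nm fluorescence with signal-to-noise of each printed compound spot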
[10] = binders of probe aHhip on microarray, primary screen, stem cell growth factor project, biochemical, small-molecule microarray, fluorescence 635/667 (AID 1087); conditions: higher = more signal;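 note: score merges spot fluorescence at 667nm with spot signal to noise ratio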
[11] = tested on: PRMT1 (protein arginine N-methyltransferase 1); test: small molecules binding arginine methyltransferase PRMT1 – biochemical, small-molecule microarray, 635 nm fluorescence, primary screen (AID 1088); conditions: higher = more signal;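 note: binding of Prmt1 protein to compounds spotted on small-molecule microarray slides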
[12] = growth effects on S. cerevisiae YJM789 – YJM789 clinical isolate, OD600, 24 h, basal, primary screen (AID 1089); conditions: higher = more signal, called active from +8 up or from −8 down;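 note: growth of clinical yeast isolate S. cerevisiae YJM 789 seeded 1000 cells per well; test concentration not given here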
[13] = S. pombe growth modifiers, basal conditions – strain 972, OD600, 24 h, no modulator, primary screen (AID 1090);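 note: basal condition with compound alone and no growth modifier present; test concentration not given here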; conditions: S. pombe 972 growth, higher = more signal, called active from +8 up or from −8 down
[14] = budding yeast growth modifiers under rapamycin – strain BY4716, OD600, 96 h, primary screen (AID 1091); note: test concentration not given here; conditions: S. cerevisiae BY4716 + rapamycin, higher = more signal, called active from +8 up or from −8 down
[15] = target: Torsin-1A-interacting protein 2 (Homo sapiens) (UniProt Q8NFQ8); test: small molecules binding lysate-expressed LULL1 – cell lysate, human LULL1 lysate, 635/667 nm fluorescence, primary screen (AID 1092); conditions: small-molecule microarray, hLULL1 lysate binding, 635 nm fluorescence; higher = more signal;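 note: probe is lysate of COS7 cells overexpressing human LULL1; score merges per-feature 667 nm fluorescence with signal-to-noise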
[16] = optical density change of DRC41 E. coli – strain DRC41, OD650, 24 h, E. coli filamentation project, primary screen (AID 1093);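 note: MC1000 strain lacking acrAB efflux and sulA so SOS filamentation is blocked; test concentration not given here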; conditions: E. coli DRC41 growth, higher = more signal, called active from +8 up or from −8 down
[17] = probe aLefty2 binding to arrayed compounds – biochemical, biotinylated probe, 635/667 nm fluorescence, primary screen (AID 1094); conditions: small-molecule microarray, higher = more signal;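 note: score merges spot fluorescence near 667 nm with spot signal-to-noise ratio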
[18] = tested on: Noggin (protein binding on small-molecule microarray); test: small molecules binding Noggin protein – biochemical, 635/667 nm fluorescence, primary screen (AID 1095); conditions: 635 nm fluorescence, higher = more signal;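 note: score merges 667 nm feature fluorescence with signal to noise over triplicate slides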
[19] = target: Neurogenic locus notch homolog protein 3 (Homo sapiens) (UniProt Q9UM47); test: small molecules binding NOTCH3 protein – biochemical, 635/667 nm fluorescence, primary screen (AID 1096); conditions: small-molecule microarray, 635 nm fluorescence, higher = more signal
[20] = probe aEGFR binding to arrayed compounds – biochemical, biotinylated probe, 635/667 nm fluorescence, primary screen (AID 1097); conditions: small-molecule microarray, higher = more signal;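 note: probe is a biotinylated anti-EGFR antibody binding compounds printed on slides; score combines fluorescence near 667 nm and signal to noise of each spot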

Sequence of Torsin-1A-interacting protein 2 (Homo sapiens) (Q8NFQ8 whole entry, looked up): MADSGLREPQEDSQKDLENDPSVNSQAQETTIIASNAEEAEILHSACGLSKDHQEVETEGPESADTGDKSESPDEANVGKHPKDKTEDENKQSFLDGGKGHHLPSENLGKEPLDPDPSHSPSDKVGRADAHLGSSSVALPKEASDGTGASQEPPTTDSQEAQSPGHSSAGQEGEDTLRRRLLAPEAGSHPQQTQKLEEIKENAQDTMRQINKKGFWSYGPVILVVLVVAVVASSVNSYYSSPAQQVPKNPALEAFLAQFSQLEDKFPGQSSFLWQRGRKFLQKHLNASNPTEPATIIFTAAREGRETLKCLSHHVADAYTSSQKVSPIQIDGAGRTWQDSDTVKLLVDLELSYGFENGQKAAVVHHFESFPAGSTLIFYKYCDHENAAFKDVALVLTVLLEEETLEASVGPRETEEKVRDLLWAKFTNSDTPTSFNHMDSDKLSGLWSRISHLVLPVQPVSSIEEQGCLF
Sequence of Neurogenic locus notch homolog protein 3 (Homo sapiens) (Q9UM47 whole entry, looked up): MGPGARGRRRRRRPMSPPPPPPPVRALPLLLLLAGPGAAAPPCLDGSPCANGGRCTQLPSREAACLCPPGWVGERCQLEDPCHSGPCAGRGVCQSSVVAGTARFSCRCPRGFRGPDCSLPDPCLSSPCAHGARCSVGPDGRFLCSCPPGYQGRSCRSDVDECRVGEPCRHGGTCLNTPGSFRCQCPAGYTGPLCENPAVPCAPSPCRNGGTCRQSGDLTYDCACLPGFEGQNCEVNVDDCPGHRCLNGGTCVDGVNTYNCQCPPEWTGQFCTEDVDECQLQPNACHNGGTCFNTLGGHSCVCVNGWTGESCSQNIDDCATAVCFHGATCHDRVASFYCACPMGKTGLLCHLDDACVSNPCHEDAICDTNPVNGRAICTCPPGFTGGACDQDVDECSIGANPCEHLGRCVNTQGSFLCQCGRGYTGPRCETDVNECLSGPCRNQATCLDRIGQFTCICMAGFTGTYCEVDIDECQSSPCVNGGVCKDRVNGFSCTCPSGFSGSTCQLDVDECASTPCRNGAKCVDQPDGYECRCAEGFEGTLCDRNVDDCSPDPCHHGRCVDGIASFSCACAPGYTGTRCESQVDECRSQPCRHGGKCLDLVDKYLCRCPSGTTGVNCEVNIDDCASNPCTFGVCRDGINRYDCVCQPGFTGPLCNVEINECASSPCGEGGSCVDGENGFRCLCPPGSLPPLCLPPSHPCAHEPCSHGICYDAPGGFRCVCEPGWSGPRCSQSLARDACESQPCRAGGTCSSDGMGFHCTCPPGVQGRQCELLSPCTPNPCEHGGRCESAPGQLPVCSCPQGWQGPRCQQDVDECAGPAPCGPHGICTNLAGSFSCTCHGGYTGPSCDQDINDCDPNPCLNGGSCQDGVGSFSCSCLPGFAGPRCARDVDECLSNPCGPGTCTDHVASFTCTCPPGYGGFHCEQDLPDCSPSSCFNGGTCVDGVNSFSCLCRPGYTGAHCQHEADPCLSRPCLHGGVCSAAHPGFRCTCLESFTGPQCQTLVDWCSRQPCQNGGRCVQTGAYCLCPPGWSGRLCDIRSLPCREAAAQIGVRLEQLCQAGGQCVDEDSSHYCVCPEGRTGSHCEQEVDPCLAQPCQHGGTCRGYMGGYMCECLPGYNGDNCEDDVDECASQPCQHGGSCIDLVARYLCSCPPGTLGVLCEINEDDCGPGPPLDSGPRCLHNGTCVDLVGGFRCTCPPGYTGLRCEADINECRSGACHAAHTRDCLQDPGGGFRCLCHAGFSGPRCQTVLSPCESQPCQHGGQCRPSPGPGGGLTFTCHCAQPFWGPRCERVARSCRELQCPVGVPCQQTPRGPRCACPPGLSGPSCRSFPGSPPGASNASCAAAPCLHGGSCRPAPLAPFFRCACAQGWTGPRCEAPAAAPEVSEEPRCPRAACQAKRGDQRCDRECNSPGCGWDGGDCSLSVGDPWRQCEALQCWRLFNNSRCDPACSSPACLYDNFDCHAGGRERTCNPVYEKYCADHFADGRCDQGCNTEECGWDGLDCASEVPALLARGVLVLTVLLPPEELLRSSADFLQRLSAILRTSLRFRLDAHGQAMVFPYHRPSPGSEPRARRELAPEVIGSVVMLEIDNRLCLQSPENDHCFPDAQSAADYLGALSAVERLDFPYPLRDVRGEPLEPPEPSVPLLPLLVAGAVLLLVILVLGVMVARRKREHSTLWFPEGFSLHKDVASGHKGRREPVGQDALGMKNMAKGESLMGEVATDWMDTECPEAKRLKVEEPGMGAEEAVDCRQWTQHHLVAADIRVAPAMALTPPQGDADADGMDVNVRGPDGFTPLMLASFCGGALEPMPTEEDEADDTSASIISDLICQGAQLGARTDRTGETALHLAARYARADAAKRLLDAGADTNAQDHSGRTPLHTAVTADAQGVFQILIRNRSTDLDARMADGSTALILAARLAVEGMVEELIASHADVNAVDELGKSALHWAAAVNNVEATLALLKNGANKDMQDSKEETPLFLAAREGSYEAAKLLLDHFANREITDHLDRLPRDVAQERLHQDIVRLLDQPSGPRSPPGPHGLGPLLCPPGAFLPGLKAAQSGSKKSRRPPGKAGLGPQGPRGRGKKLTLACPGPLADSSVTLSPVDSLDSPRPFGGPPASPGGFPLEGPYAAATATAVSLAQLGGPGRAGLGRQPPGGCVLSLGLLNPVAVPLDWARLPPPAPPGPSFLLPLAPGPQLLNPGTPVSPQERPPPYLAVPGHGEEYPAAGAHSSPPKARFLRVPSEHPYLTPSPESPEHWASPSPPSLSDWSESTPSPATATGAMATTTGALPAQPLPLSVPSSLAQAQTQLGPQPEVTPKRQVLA
Sequence of Pro-neuregulin-1, membrane-bound isoform (Homo sapiens) (Q02297 whole entry, looked up, the tested form may be a part, canonical isoform): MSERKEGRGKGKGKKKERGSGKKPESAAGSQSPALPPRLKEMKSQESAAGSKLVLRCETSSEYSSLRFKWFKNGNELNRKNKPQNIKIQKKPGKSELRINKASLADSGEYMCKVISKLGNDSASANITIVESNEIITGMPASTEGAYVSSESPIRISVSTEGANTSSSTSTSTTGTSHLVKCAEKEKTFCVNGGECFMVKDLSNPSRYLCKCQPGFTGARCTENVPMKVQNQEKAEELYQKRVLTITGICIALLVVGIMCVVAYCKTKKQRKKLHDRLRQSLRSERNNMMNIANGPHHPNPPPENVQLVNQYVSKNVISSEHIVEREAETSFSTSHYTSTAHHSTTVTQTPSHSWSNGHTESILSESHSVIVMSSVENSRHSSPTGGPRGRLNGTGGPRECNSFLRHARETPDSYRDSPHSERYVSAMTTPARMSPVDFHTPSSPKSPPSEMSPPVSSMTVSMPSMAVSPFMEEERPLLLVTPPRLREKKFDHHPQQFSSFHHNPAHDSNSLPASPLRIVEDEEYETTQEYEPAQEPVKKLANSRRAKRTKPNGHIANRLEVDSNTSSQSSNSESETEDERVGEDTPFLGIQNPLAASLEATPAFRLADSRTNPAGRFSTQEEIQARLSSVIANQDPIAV

| Compound | composite z-score [1] | composite z-score [2] | composite z-score [3] | composite z-score [4] | composite z-score [5] | composite z-score [6] | composite z-score [7] | z-score [8] | composite z-score [9] | composite z-score [10] | composite z-score [11] | z-score [12] | z-score [13] | z-score [14] | composite z-score [15] | z-score [16] | composite z-score [17] | composite z-score [18] | composite z-score [19] | composite z-score [20] |
| --- | --- | --- | --- | --- | --- | --- | --- | --- | --- | --- | --- | --- | --- | --- | --- | --- | --- | --- | --- | --- |
| C[C@H]1C2[C@H](Cc3ccccc3)NC(=O)[C@]23C(=O)NCC(=O)N2CCC[C@H]2C(=O)NC/C=C\C/C=C/C3[C@@H]2O[C@]12C (stereo not given in full) | -0.376 | 0.171 | -0.087 | 0.557 | 0.726 | -0.139 | -0.0828 | 0.276 (inactive) | -0.274 | 0.123 | -0.115 | -0.479 (inactive) | -0.186 (inactive) | -0.406 (inactive) | -0.691 | 0.924 (inactive) | -0.161 | -0.102 | 0.105 | -0.0531 |
| CO[C@H]1O[C@H](CO)[C@@H](OC(=O)Nc2ccccc2)[C@@H]2OC(=O)[C@H](Cc3ccccc3)C/C=C/C[C@@H](Cc3ccccc3)C(=O)O[C@@H]12 | 0.146 | 0.779 | 0.0732 | 0.775 | 1.48 | 1.14 | 1.04 | -1.64 (inactive) | 0.654 | -0.0296 | 1.55 | -1.03 (inactive) | -0.0378 (inactive) | 1.9 (inactive) | 2.58 | 0.588 (inactive) | -0.104 | 0.107 | 0.702 | 0.0308 |
| C=C(C(=O)CC[C@@H](OC(C)=O)c1cccc(OCCO)c1)C(C)C | -0.0377 | 0.108 | -0.0996 | 0.365 | -0.768 | 1.92 | 0.568 | 0.44 (inactive) | -0.337 | -0.0672 | 0.745 | 1.55 (inactive) | -0.464 (inactive) | 0.339 (inactive) | 1.62 | 0.351 (inactive) | -0.186 | -0.0056 | 0.507 | -0.207 |
| COCCOC(=O)N1C(=O)[C@@]2(c3cc(C#CC4=CCCCC4)ccc31)[C@H](c1ccccc1OCCO)N1[C@H](c3ccccc3)[C@H](c3ccccc3)OC(=O)[C@H]1[C@@H]2C(N)=O | -0.42 | 0.599 | 0 | 0.525 | 0.931 | -0.253 | 1.05 | -0.89 (inactive) | 0.366 | -0.217 | 1.56 | 0.05 (inactive) | -0.96 (inactive) | 1.69 (inactive) | 1.66 | 2.66 (inactive) | -0.107 | 1.39 | 1.1 | -0.0211 |
